Assay results: article PMC13494018; call rule not given here

B1: design_609_7ee6ce64-4629-41e8-bcb4-ba0da017284d_81_dldesign_0_cycle1_af2pred (protein)
chain: SKALADALRAAQRALRALGRRAAALDPALAAEVTAALFAVYDQSTAEAAKAAADAAVAAATARIAALEAAA
B2: design_609_7ee6ce64-4629-41e8-bcb4-ba0da017284d_91_dldesign_0_cycle1_af2pred (protein)
chain: SDLENNKKALQYAEAAAEAAEFGSLKAAQGLLKKAAELATDEETKKLLLEAAEKEDLKELLKLAKEAAKKLKKNVE
B3: design_608_fd41b8f9-4da9-4c78-93ec-aaa316ed4933_1798_dldesign_0_cycle1_af2pred (protein)
chain: NEAIKEAEKAAKEAKEAYKKAGEVSGETEKAERMIKRVEELLEAGKKDPSKAEKYKAQIEALRDHAKEVLKKAEAKKKA
B4: design_608_fd41b8f9-4da9-4c78-93ec-aaa316ed4933_2208_dldesign_0_cycle1_af2pred (protein)
chain: AAAAAAKAKALADAAKKAAKEYVKYAKEEDPEKGRKLLYEDMKKAYALAKADPALAPAAKEIAKIAQEAFQEIADIIGEKK
B5: design_608_fd41b8f9-4da9-4c78-93ec-aaa316ed4933_2334_dldesign_0_cycle1_af2pred (protein)
chain: MTPEEKQEMVKQAVELVKNAKGAFDALEAADLIIEAYEKDPEAGKQAIEAAKAEAEKKIKENPLLGKTALRMIENAEIAMKNLE
B6: design_608_fd41b8f9-4da9-4c78-93ec-aaa316ed4933_1632_dldesign_0_cycle1_af2pred (protein)
chain: EAEKKFKEAKKLASEAAEKLATLAAEAAFKGKEELAKEAREALKKLREKGKEAEKLYKEDPEKAAKVLKKAAEEALKKAEKLEKEL
B7: design_608_fd41b8f9-4da9-4c78-93ec-aaa316ed4933_1906_dldesign_0_cycle1_af2pred (protein)
chain: DVKKEAEKLRDKGKERAKRRLEDAKKISPQYAEAAYEALEQASKNAKKLAEKYPEAKEIYEELAKYFEEQAKKAKEIAE
B8: design_608_fd41b8f9-4da9-4c78-93ec-aaa316ed4933_2353_dldesign_0_cycle1_af2pred (protein)
chain: SNKEEADLLRELARAAKAAGAALAALAAADPSEAARAAALKAEFSQALFDAADGKLNEAEIKAIIARMEAVAAAA
B9: design_608_fd41b8f9-4da9-4c78-93ec-aaa316ed4933_2160_dldesign_0_cycle1_af2pred (protein)
chain: MEEKAKKYLEAAKKAKKYAEYAAKIDKEAAEKAKEAAKLLEEAAKLYLEGADEEEIEKASKKAAEKLGEARFEYNVVKQKEKRK
B10: design_609_7ee6ce64-4629-41e8-bcb4-ba0da017284d_97_dldesign_0_cycle1_af2pred (protein)
chain: NKLEEAKKAVKKLKELAKKAKEVAKDLKKTEELVKKAEEEYKKAIKLAREAAKEGDEETKKEAKKLAEEAHEAYNEALLALVKARE
B11: design_608_fd41b8f9-4da9-4c78-93ec-aaa316ed4933_1926_dldesign_0_cycle1_af2pred (protein)
chain: DAEEEAKKLKEEAEKKLKEIKQMAKDGTATVEEIEKERKEGIEALKKAAKLVPEKKEEYAKLAEEIVEAYSDAYYESLKKERE
B12: design_608_fd41b8f9-4da9-4c78-93ec-aaa316ed4933_1151_dldesign_0_cycle1_af2pred (protein)
chain: SMAEEEKKEKEKKKAETLALNAKGLEAIDKGDFTTAAKLYEKAAEVAPTEELKKRAEKGAKAMKKLEKAAKE
B13: design_608_fd41b8f9-4da9-4c78-93ec-aaa316ed4933_1996_dldesign_0_cycle1_af2pred (protein)
chain: AEKAKELREQAEKLREEARKYAEYAPPEVVHELYQAAAESISYFNLAEKGEATEEQIKEGEEAFKKLKELTEEIKERAKKAEEEA
B14: design_608_fd41b8f9-4da9-4c78-93ec-aaa316ed4933_1401_dldesign_0_cycle1_af2pred (protein)
chain: MEEEAKKYVEYTKKKAEEAKKNAKKAKEAGASQEAIQLFIDAAQYYLLAASAAENSPKYLPYAKEETKKGEELLKKGKKLFEEE
B15: design_608_fd41b8f9-4da9-4c78-93ec-aaa316ed4933_1719_dldesign_0_cycle1_af2pred (protein)
chain: DGYEKGKAVAERFKEDAEKIGNTEAAAEGLELLAEQWKAYAEKNTPEEAKEANKAAKEFKEEAKKYKEKAKA
B16: design_608_fd41b8f9-4da9-4c78-93ec-aaa316ed4933_1350_dldesign_0_cycle1_af2pred (protein)
chain: SEAYKEFHEALQYATDAGYEYAKNPEEGKKELAKAEEHLKKAEELADPETAAKMREIYERRLAREKERAERLKKERN
B17: design_608_fd41b8f9-4da9-4c78-93ec-aaa316ed4933_1810_dldesign_0_cycle1_af2pred (protein)
chain: MEELKKVVEETKEYAKKLIESDGFSLVGKSAYEAAEKALKEGNLEKAKEIYEKTKKMYERAEEYEKLAEEREKKYL
B18: design_608_fd41b8f9-4da9-4c78-93ec-aaa316ed4933_1103_dldesign_0_cycle1_af2pred (protein)
chain: SPQAAADALRAAQRLLREAGARAEAAGAQEAADLLRQASFALAGTGADEALALIDAAAAAYPEVAPLLDEARAAARAYGELLN
B19: design_608_fd41b8f9-4da9-4c78-93ec-aaa316ed4933_2202_dldesign_0_cycle1_af2pred (protein)
chain: DEYLKEAEKVYKETKKVIEEAKKKEKEEALKEIAKATQEATMKLTELAAEAAREGDKETAEKIRELRRELIEYATKVAEEVKAK
B20: design_609_7ee6ce64-4629-41e8-bcb4-ba0da017284d_21_dldesign_0_cycle1_af2pred (protein)
chain: SLEEELNKKKTEELIEEGIKALKEYAEKGKLEEGKAIASKKVQEAFDLGYEEGREAARKVREAYDKLAKEIEKKKA
B21: design_608_fd41b8f9-4da9-4c78-93ec-aaa316ed4933_1790_dldesign_0_cycle1_af2pred (protein)
chain: MEFIKEVSKKVHDTRFYLDSVALKASEEDRKKLEEMRKEVGELMLKAQKAYKEDPEEGKKLAEEALKKAEEAYKYAKSIEE
B22: design_608_fd41b8f9-4da9-4c78-93ec-aaa316ed4933_2418_dldesign_0_cycle1_af2pred (protein)
chain: NKLLKEAIEALKKGIEAAKKGDLMEAQAYFTEARFYAEKYAKENPEYKEKAEKAAELAKEAIKTNGTPEAIKLAEEARKLLEEI
B23: design_608_fd41b8f9-4da9-4c78-93ec-aaa316ed4933_1756_dldesign_0_cycle1_af2pred (protein)
chain: AQKAVAEAAQAALIAKSAADVSKNIDAETLEEIAKEAKKAAEKAEKEAPEAKEVIEPAKKEAEKLEKIAKEKKA
B24: design_608_fd41b8f9-4da9-4c78-93ec-aaa316ed4933_2275_dldesign_0_cycle1_af2pred (protein)
chain: MEKVKEEAEKLREEAEKAAKAGDVKAVSEAAHKLAELAAEAERESEEAGKVAREALRELREEAKAALAKRAAAAAA
B25: design_608_fd41b8f9-4da9-4c78-93ec-aaa316ed4933_2157_dldesign_0_cycle1_af2pred (protein)
chain: SELEEEIKKLAKELNEAIMKLADLASPEETREAAKKALEAKKLAKEDPEKGLEKLKEALKETKKLLEKAEKEN
B26: design_608_fd41b8f9-4da9-4c78-93ec-aaa316ed4933_1539_dldesign_0_cycle1_af2pred (protein)
chain: SKRKEAARIAAEIVRRGHRIGAALARTIGPAAGAATEATLEELADLALEDPEKGRELGEAAVAAAEAAIAAARAA
B27: design_608_fd41b8f9-4da9-4c78-93ec-aaa316ed4933_1451_dldesign_0_cycle1_af2pred (protein)
chain: GSAAAAAAAAAAAIQAQQDKAMEYADEIYEKISKEVGKSTGIKVASDAFSYAMKTDFETGKKYGEEKEIKVIKEAKKK
B28: design_608_fd41b8f9-4da9-4c78-93ec-aaa316ed4933_2496_dldesign_0_cycle1_af2pred (protein)
chain: EEEVREEAERIRERAKEIAEKAKKLAEEAEKDPSKAKEAEEKSRKLAEELRELGERARELGDEEAARAAAEAAAVAHEARAEAYAIAN
B29: design_608_fd41b8f9-4da9-4c78-93ec-aaa316ed4933_1545_dldesign_0_cycle1_af2pred (protein)
chain: GSSVHKELADKLKKAIEEGEAAAKAGDVEKGKQIYADALGEVLGYPEASRQKLLDLPAKEGYEKAKKLLTNAYDGLSSLAKK
B30: design_608_fd41b8f9-4da9-4c78-93ec-aaa316ed4933_2179_dldesign_0_cycle1_af2pred (protein)
chain: MKEEEAKKAIEEAKKAIKEAREVGKELAKKDPSKKAFVDEAAKKLHELREKLAEAESLLKKDPEKAKKLAEEVKKKAKEIKKELEKA
B31: design_608_fd41b8f9-4da9-4c78-93ec-aaa316ed4933_2434_dldesign_0_cycle1_af2pred (protein)
chain: AAEEAIKKAKKIVEEAVKIMEEAGKKNPEYKEEFEKKNKKIKELLKEAEKLVKEGKKEEGIKTAVKAAHEAREAKAEAEWILRRN
B32: design_608_fd41b8f9-4da9-4c78-93ec-aaa316ed4933_2243_dldesign_0_cycle1_af2pred (protein)
chain: DEAKKEAAKAAQKAYEAIAEAEQAIRSGNAEELKKAAEEAKKAAKEAEKAAKKSKDKEVKEELKRVAKKAKEAAKKAKEAAKKLEA
B33: design_608_fd41b8f9-4da9-4c78-93ec-aaa316ed4933_1483_dldesign_0_cycle1_af2pred (protein)
chain: METKRLSEAHRIAVRAAQAAGAAATTAAEKAAIAAAKFQAVDSDPEELIAILRATGAAFPKQAPHFDAAVAEIEKAIEEY
B34: design_608_fd41b8f9-4da9-4c78-93ec-aaa316ed4933_1393_dldesign_0_cycle1_af2pred (protein)
chain: STVEEALAAAKKNIAAAKAAAAAGDFAAAAAALHEARENVSVIYANDKEKGEELRKEVTAVRAEIRAKEEAA
B35: design_608_fd41b8f9-4da9-4c78-93ec-aaa316ed4933_1100_dldesign_0_cycle1_af2pred (protein)
chain: ELAKEIEKFAEEAKERAKKGNPEEAREAYREFREKAKKIAEEDPSVAELASKKAAEVAEVAAEAIYKKLKE
B36: design_608_fd41b8f9-4da9-4c78-93ec-aaa316ed4933_1455_dldesign_0_cycle1_af2pred (protein)
chain: HMSELTKKTSDVISEAVKTSREAVKEAEKKDPALGEKLKEFYTKALLDAQDGDPFKGATELLKKAKADLAAVKAS
B37: design_608_fd41b8f9-4da9-4c78-93ec-aaa316ed4933_2397_dldesign_0_cycle1_af2pred (protein)
chain: RDKLLMYVAAVRGAARIAKDDPEKGKEALEIETEELVEVMAKASEEEAAEAKELAVAAAAEVDPEIAEWVRKFIEEKLKEKR
B38: design_608_fd41b8f9-4da9-4c78-93ec-aaa316ed4933_1306_dldesign_0_cycle1_af2pred (protein)
chain: GKEEAEKILKEAKAKLDALAKENPALAPLAAEAKERIEKKYKKAIEADEKDPKQGKAAAEALKEFAKNAVAAVEKKK

molecular target: VTCN1, Q7Z7D3
Sequence (Q7Z7D3 whole entry): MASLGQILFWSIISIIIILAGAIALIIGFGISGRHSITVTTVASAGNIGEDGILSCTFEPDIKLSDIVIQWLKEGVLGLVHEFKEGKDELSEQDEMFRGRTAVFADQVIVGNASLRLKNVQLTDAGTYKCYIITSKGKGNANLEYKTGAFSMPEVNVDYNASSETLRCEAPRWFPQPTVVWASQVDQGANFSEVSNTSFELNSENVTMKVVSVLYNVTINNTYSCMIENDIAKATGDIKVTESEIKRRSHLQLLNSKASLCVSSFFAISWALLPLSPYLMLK

Binding in a display sort, inactive:
B1 not found
B2 not found
B3 not found
B4 not found
B5 not found
B6 not found
B7 not found
B8 not found
B9 not found
B10 not found
B11 not found
B12 not found
B13 not found
B14 not found
B15 not found
B16 not found
B17 not found
B18 not found
B19 not found
B20 not found
B21 not found
B22 not found
B23 not found
B24 not found
B25 not found
B26 not found
B27 not found
B28 not found
B29 not found
B30 not found
B31 not found
B32 not found
B33 not found
B34 not found
B35 not found
B36 not found
B37 not found
B38 not found
